Compound activity deposited in PubChem by National Center for Advancing Translational Sciences (NCATS).
ELG1 genotoxic = induces genotoxicity in HEK293T cells with luciferase-tagged ELG1; HEK293T ELG1-luciferase reporter, luminescence, 16 h; Potency, µM (top dose mostly 46 µM), inactives show at the highest dose activity change, positive = activation, actives largely listed as activators; 1.3% of 330,000 active; AID 504466; also: % of control where 0% means no effect; nearly all actives have a fitted effect of over 60% in size
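Screening used a luciferase reporter fused to human ELG1 in HEK293T cells. Luminescence was read on a CCD plate imager after 16 hr exposure and 30 min ONE-Glo incubation.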
NPC1 promoter act = activates the NPC1 promoter; Huh7 NPC1 promoter luciferase reporter, 24 h; Potency, µM (doses to about 9.22 µM), inactives show at the top dose activation, hits mostly activators; 2.4% of 320,000 active; AID 485313; also: % of control where 0% means no effect; nearly all actives have a fitted effect of over 60% in size
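Cells: Huh7 expressing luciferase under the NPC1 promoter, 1500/well. Seeded 2 h, compound added, incubated 24 h at 37 °C. Luciferase reagent, 10 min ambient, then luminescence.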
Rab9 prom act = Rab9 promoter activation; AID 485297; Potency, µM (highest dose often 9.22 µM), without a hit: top-dose activation, negative = inhibition, actives largely listed as activators; Huh7 Rab9 promoter-luciferase reporter, luminescence, 24 h; 2.8% of 320,000 active; also: % of control where 0% means no effect; nearly all actives have a fitted effect of over 60% in size
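Cells were plated at 1500 per well in reduced-serum medium with 10% FBS and left 2 h. Compound in DMSO was then added for 24 h at 37 °C. Reporter signal was read by luminescence after 10 min with luciferase detection reagent.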
ELG1 repair inh = inhibitors of ELG1-dependent DNA repair in HEK293T cells; HEK293T ELG1-luciferase reporter, luminescence, 16 h; DNA damage induced by 5-fluorouridine; Potency, µM (top dose mostly 46.1 µM), for the others: top-dose activity change, negative = inhibition, actives largely listed as inhibitors; 2.3% of 330,000 active; also: % is scaled to controls: 0 for no effect and ±100 for the full control effect; nearly all actives have a fitted effect of over 55% in size
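Quantitative HTS, concentration-response format. 2,000 cells/well co-treated with 5-fluorouridine and compound, 16 hr in 5% CO2 at 37 °C; ONE-Glo luminescence read after 30 min.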
FLuc modulator = counter-screen for miR-21 project: firefly luciferase inhibitors or activators. P08659. Potency, µM (doses to about 57.5 µM), for the others: top-dose activity change, negative = inhibition, hits mostly inhibitors. AID 588342. 6.9% of 360,000 active. purified FLuc, Km substrates, luminescence inhibition;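 also: plate controls were vehicle for no effect and reference inhibitor for full effect; nearly all actives have a fitted effect of over 55% in size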
Target sequence (P08659 whole entry, looked up): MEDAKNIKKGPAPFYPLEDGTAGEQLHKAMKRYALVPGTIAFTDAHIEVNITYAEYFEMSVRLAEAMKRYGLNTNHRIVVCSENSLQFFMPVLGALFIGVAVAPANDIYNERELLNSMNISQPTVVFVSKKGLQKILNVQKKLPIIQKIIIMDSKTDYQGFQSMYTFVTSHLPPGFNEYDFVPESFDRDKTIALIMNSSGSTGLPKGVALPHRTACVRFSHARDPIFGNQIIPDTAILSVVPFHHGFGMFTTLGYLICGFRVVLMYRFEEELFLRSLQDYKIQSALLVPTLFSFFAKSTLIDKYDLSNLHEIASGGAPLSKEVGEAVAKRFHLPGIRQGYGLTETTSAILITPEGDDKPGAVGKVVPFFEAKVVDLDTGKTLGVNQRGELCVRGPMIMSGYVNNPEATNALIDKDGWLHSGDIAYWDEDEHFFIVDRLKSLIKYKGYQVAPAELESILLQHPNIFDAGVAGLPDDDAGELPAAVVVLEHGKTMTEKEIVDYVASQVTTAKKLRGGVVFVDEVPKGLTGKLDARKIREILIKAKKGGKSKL
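Biochemical qHTS of compounds, final roughly 60 µM downward over six points, against 10 nM purified firefly luciferase using Km concentrations of substrates (10 uM D-luciferin, 10 uM ATP) in Tris acetate pH 7.5 buffer; luminescence output.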
SMN2 splice up = SMN2 splice variant enhancement; HEK293 SMN2-luciferase splicing reporter, luminescence, 30-36 h; 2.8% of 210,000 active; Potency, µM (titrated, usually from 46.1 µM), inactives show at the top dose activity change, positive = activation, actives largely listed as activators; also: % of control where 0% means no effect; nearly all actives have a fitted effect of over 55% in size
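qHTS luciferase splicing reporter: luminescence rises when SMN2 exon 7 is included in transfected HEK293 cells. Compound exposure lasted 30-36 h at 37C, with 4.5 mM final sodium butyrate as control, followed by a ONE-Glo read.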
* = called active by the depositor; ? = inconclusive; . = no result shown; [ ] = dose if it differs, or a comment. This is a sample that favours compounds with a hit; in the whole collection about 9.2% have one here. Calls follow the shape of the dose curve; as a rule, active = well fitted curve in the direction sought with a large enough effect; inconclusive = small, poorly fitted or top-dose-only effect, or another doubt; inactive = no such curve, though single readings can be large; an effect the other way counts as inactive or inconclusive. Potency is read from the fitted curve at half-maximal effect.

SMILES | ELG1 genotoxic | NPC1 promoter act | Rab9 prom act | ELG1 repair inh | FLuc modulator | SMN2 splice up
O=C(COc1ccc(Br)cc1Cl)Nc1ncn[nH]1 | . | . | . | . | 2.1µM* | ?
COc1ccccc1-c1nccc(-n2ccnc2)n1 | . | . | . | . | . | 1%
O=C(NCCCN1CCN(c2ccccc2F)CC1)C1COc2ccccc2C1 (stereo not given) | . | . | . | . | -4% | .
O=C(CCc1nc2ccccc2c(=O)[nH]1)Nc1nnc(SCc2ccccc2F)s1 | ? | 29% | ? | ? | 19µM* | .
Cc1csc(NC(=O)CN2C(=O)COc3ccc(Cl)cc32)n1 | 3% | 1% | 0% | ? | 0% | .
COc1ccccc1Nc1nc(C2(C)CCC(=O)O2)cs1 (stereo not given) | 8% | 16% | 22% | ? | 15µM* | 14%
CC1(C)Cc2nc3sc4c(SCC(=O)NCc5ccccc5)ncnc4c3cc2CO1 | 4.1µM* | 26% | 23% | ? | 2.7µM* | ?
CCOc1ncccc1C(=O)OCC(=O)Nc1cccc(C(C)=O)c1 | 2% | 5% | -7% | -3% | -4% | -4%
O=C(Nc1cccc(S(=O)(=O)N2CCCCC2)c1)C1=NN(c2ccccc2)C(=O)CC1 | -2% | 2% | ? | -21% | 0% | .
O=C(NCc1cccnc1)c1cc(-c2ccccc2)on1 | 21µM* | 29% | ? | ? | ? | 16µM*
O=C(O)c1ccc2c3n(nc2c1)-c1ccc(Cl)cc1CO3 | 1% | ? | ? | 1% | 1.9µM* | .
Cc1ccc(C(=O)O)cc1N=Cc1cc(Br)cc(Br)c1O | 1% | -5% | -7% | -6% | 3% | 5%
Cc1ccc(NC(=O)Nc2ccc(C(=O)N3CCOCC3)cc2)cc1 | -7% | 3% | -3% | -1% | 0% | 3%
C(=N\Nc1nc(-c2cccnc2)nc2ccccc12)/c1ccccc1 | -4% | 14% | 19% | ? | 1.3µM* | .
Cc1occc1C(=O)N/N=C/C=C/c1ccc(N(C)C)cc1 | ? | 4.5µM* | 2.5µM* | ? | 24µM* | .
COC(=O)c1ccc(C2c3c(-c4ccccc4O)n[nH]c3C(=O)N2Cc2cccnc2)cc1 (stereo not given) | . | . | . | . | -11% | 4%
CC(=O)CSc1nnc(C(F)(F)F)n1C | 2% | 0% | -13% | 0% | 0% | .
O=C(COc1ccccc1Cl)N1CCc2ccccc21 | 9.2µM* | 2µM* | 1.3µM* | ? | 6.7µM* | .
C=CCn1cccc(C(=O)Nc2ccc(SC)cc2)c1=O | 7% | ? | 4µM* | ? | 12µM* | .
Cc1nc2c(-c3ccccc3)c(C)nn2c(C)c1CCC(=O)NCc1ccccc1Cl | . | . | . | . | 0% | -7%
C/C(CC(=O)Nc1cc(Cl)ccc1Cl)=N\NC(=O)COc1cccc(C)c1 | 5% | 2% | 4% | 0% | 0% | .
Cc1ccc(-c2nc(C3CCN(S(=O)(=O)c4ccc(C(C)(C)C)cc4)CC3)no2)cc1 | -9% | 0% | -9% | 3% | -6% | -5%
CCCn1c(SCc2nc(-c3ccccc3OCC)no2)nnc1-c1ccc(Cl)cc1 | . | . | . | . | -13% | -15%
Cc1cc(C(=O)NCCN2CCN(c3cccc(Cl)c3)CC2)n(-c2ccccc2)n1 | 3% | -5% | -18% | 8.2µM* | -2% | -12%
COc1ccc2c(c1)CCc1c(C(=O)Nc3ccccc3C(F)(F)F)noc1-2 | . | . | . | . | 0% | 20%
SMILES | ELG1 genotoxic | NPC1 promoter act | Rab9 prom act | ELG1 repair inh | FLuc modulator | SMN2 splice up
Cc1cc(C)n2nc(N)c(N=Nc3ccccc3)c2n1 | 6% | 6% | 25% | 16% | 15µM* | .
CC(=O)Nc1nc(-c2ccc3c(c2)CCN3S(C)(=O)=O)cs1 | ? | ? | 2.5µM* | ? | 21µM* | 10µM*
CCOc1ccc(N(CC)C(=O)Cn2cnc3sc(C)c(S(=O)(=O)N4CCN(c5ncccn5)CC4)c3c2=O)cc1 | . | . | . | . | -8% | -7%
COc1ccccc1Nc1ccc2nonc2c1[N+](=O)[O-] | 9% | -12% | -3% | 3% | -3% | .
Cc1cc(C2=NNC(=NC3CC3)SC2)c(C)n1-c1ccccc1 | -10% | -32% | -40% | 4.6µM* | 0.076µM* | -101%
Cc1ccc(/C(O)=C2/C(=O)C(=O)N(Cc3ccco3)C2c2cccs2)cc1 (stereo not given) | 1% | -4% | -3% | -2% | 24µM* | 11%
Cc1ccc(C(=O)Nc2cccc(Oc3ccccc3)c2)o1 | ? | 29% | ? | ? | 19µM* | 13%
NC(=O)N/N=C/c1ccc(N2CCOCC2)s1 | 8% | 0% | 2% | -12% | ? | 10%
O=C(CCNC(=O)c1ccccc1Cl)Nc1nc2ccccc2[nH]1 | -1% | . | . | 17% | . | .
COCCNC(=O)c1ccc(NS(=O)(=O)c2ccc3[nH]c(=O)[nH]c3c2)cc1 | 0% | -1% | 7% | 11% | 2% | .
COc1ccc(/C=C/c2nc(C#N)c(N3CCCCC3)o2)cc1OC | . | . | . | . | ? | -8%
COc1ccc2nc(N3CCCCC3)c(/C=C3\SC(=S)NC3=O)cc2c1 | -5% | -3% | -1% | -16% | 17µM* | .
CC(=C/c1ccc(C(C)C)cc1)/C=N/NC(=O)c1ccncc1 | 1% | 25% | 28% | ? | 2.7µM* | 2%[1.84 µM]
